# The list is not random: actives were taken first. Their share in the collection is about 2.3%.
# Mcl1 Bid PPI: Mcl-1/Bid binding inhibitors, primary screen, biochemical, TR-FRET, 1536-well; TR-FRET Mcl-1/Bid-Dy647 peptide binding; inhibition, % at 21.7 µM; 220,000 tested, 0.97% active; AID 1021, 2008;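 active = compounds that cut the binding signal by more than half at the single screening dose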;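 note: His-tagged Mcl-1 with europium anti-His antibody binding Bid BH3 peptide; 0% = Mcl-1 plus peptide wells and 100% = peptide-only wells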
# MCL1-BIM inh: inhibitors of MCL1 binding to BIM-BH3, primary screen, biochemical, fluorescence polarization; GST-MCL1 / FITC-Bim-BH3 fluorescence polarization; inhibition, % at 10.9 µM; 320,000 tested, 0.68% active; AID 2057, 2009;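 active = inhibition above the mean inhibition of all tested compounds plus 3 SD, set per campaign, cut at about 40% in these data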;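 note: 0% = DMSO wells and 100% = unlabeled Bim-BH3 peptide control; higher means more loss of mP so more displacement of Bim peptide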
# BCLXL inh: inhibitors of human Bcl-xL, primary screen, biochemical, fluorescence polarization, HTS. GST-Bcl-xL / FITC-Bim BH3 peptide fluorescence polarization. 320,000 tested, 0.7% active. inhibition, % at 10.9 µM;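 active = inhibition above the mean of all tested compounds plus 3 SD, cutoff set per campaign, cut at about 30% in these data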;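 note: 0% = DMSO wells and 100% = unlabeled Bim-BH3 peptide competitor; inhibitors lower millipolarization by displacing the labeled peptide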
# GLD-1 TGE inh: GLD-1/TGE RNA complex disruptors, primary screen, biochemical, fluorescence polarization; Female germline-specific tumor suppressor gld-1 (Caenorhabditis elegans), Q17339; purified GLD-1 + fluorescein TGE RNA; inhibition, % at 5.96 µM; 320,000 tested, 0.44% active; AID 2280, 2010;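 active = percent inhibition above a per-plate cutoff, the plate mean of test compounds plus 3 SD, cut at about 30% in these data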;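 note: 0% = DMSO wells with GLD-1 and probe and 100% = wells lacking GLD-1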
# Target sequence (Q17339 whole entry, looked up): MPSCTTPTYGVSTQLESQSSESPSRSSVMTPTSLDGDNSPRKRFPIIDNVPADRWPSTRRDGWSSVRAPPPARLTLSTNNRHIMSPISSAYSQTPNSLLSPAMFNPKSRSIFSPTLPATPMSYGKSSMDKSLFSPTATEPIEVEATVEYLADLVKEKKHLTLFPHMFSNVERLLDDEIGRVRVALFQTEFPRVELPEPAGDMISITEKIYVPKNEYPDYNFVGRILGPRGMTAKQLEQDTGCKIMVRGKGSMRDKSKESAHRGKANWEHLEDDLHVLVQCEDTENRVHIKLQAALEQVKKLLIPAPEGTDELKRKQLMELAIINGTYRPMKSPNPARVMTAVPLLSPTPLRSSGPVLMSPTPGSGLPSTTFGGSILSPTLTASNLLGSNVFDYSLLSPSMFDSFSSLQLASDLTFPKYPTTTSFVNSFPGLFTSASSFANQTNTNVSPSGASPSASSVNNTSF
# Mcl-1 Bim block: inhibitors of Bim peptide binding to Mcl-1, primary screen, biochemical, bead-based flow cytometry, multiplex. 190,000 tested, 0.1% active. AID 1009, 2008. inhibition, % at 10 µM. Induced myeloid leukemia cell differentiation protein Mcl-1 (Homo sapiens), Q07820. Bim peptide-Mcl-1 binding; in the data active = inhibition above about 40%;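 note: 0% = no compound tracer wells and 100% = peptide blocker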
# Mcl1 Noxa PPI: Mcl-1/Noxa binding inhibitors, primary screen, biochemical, TR-FRET, 1536-well; AID 1022, 2008; inhibition, % at 21.7 µM; 220,000 tested, 1.5% active; Induced myeloid leukemia cell differentiation protein Mcl-1 (Homo sapiens), Q07820; TR-FRET Mcl-1/Noxa peptide binding, 2 h;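 active = compounds that cut the protein-peptide binding signal by more than 50% relative to plate controls in a single-dose test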;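 note: His-tagged Mcl-1 with rhodamine Noxa BH3 peptide and terbium anti-His antibody; 0% = Mcl-1 plus Noxa peptide wells and 100% = peptide-only wells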
# The depositor's hits bear a star; nt = not tested or not shown.
SMILES,Mcl1 Bid PPI,MCL1-BIM inh,BCLXL inh,GLD-1 TGE inh,Mcl-1 Bim block,Mcl1 Noxa PPI
Cc1nn(C)cc1S(=O)(=O)Nc1ccc(C(F)(F)F)cc1,nt,3,0,9,nt,nt
O=c1c(O)c(-c2cccs2)oc2ccc(Cl)cc12,-31,42*,46*,57*,6,-31
O=C1C=C(c2ccc(F)c(Cl)c2)C[C@@H](c2ccc(F)cc2)C1,nt,-14,3,1,nt,nt
Nc1nnc(SCC(=O)NC2CCCCCC2)s1,nt,8,5,0,nt,nt
CCOCCCNC(=S)N1CCC(C(=O)c2ccc3c(c2)OCCO3)CC1,-8,5,2,2,2,72*
CCN(CC)c1ccc(NC(=O)c2ccc3c(c2)c(C)c(C)n3C)cc1,-4,6,-5,-3,0,77*
O=C(Nc1ccc(O)c(-c2nc3ccccc3s2)c1)c1cccs1,-56,1,5,2,0,-217
NC(=O)CSc1nc2ccc([N+](=O)[O-])cc2[nH]1,-26,-15,-12,-3,0,15
COc1cc(/C=N/NC(=O)C(=O)NCc2ccco2)cc(Br)c1O,-22,4,-1,0,nt,56*
COc1ccc2nc(NNC(=O)c3cc(=O)c4ccccc4o3)sc2c1,-47,12,-4,1,5,72*
O=C(CN1C(=O)NC2(CCCc3ccccc32)C1=O)Nc1cc(F)ccc1F (stereo not drawn),nt,1,-5,-3,nt,nt
C/C(=N\NC(=O)c1cc(O)ccc1O)c1cccc(NC(=O)c2cccc(Cl)c2)c1,nt,38,16,0,nt,nt
CCOC(=O)COn1c(=O)c(-c2ccc(OC)cc2)[n+]([O-])c2ccccc21,nt,-1,4,2,nt,nt
COc1cccc(/C=N/NC(=O)c2ccc(CN3c4cccc5cccc(c45)S3(=O)=O)cc2)c1,0,-6,2,8,-3,-2
O=C(Nc1ccc(C(=O)N2CCC(N3CCOCC3)CC2)cc1)c1ccc(Br)o1,nt,3,1,2,nt,nt
c1ccc(-c2nnc(OCCN3CCOCC3)c3ccccc23)cc1,-13,3,5,0,79*,2
COc1ccc(CNC(=O)COC(=O)c2cc(C)nc3ccccc23)cc1,nt,nt,nt,9,nt,nt
CCC(=O)c1cn(CC(=O)Nc2ccc(C)cc2C)c2ccccc12,nt,1,5,0,nt,nt
Cc1ccc(S(=O)(=O)/N=C2/NC(=O)/C(=C/c3ccccn3)S2)cc1,1,6,8,-1,0,31
COc1ccc(/C=N/NC(=O)C2(C)NC(C)(C)Cc3ccccc32)cc1 (stereo not drawn),-25,5,-1,-7,1,10
O=C(Nc1ccc(S(=O)(=O)Nc2nccs2)cc1)c1cc(-c2ccccc2Cl)nc2ccccc12,99*,3,5,4,-4,36
COc1ccc(C(C)(C)C)cc1NC(=O)c1cccc(S(=O)(=O)N2CCN(C(C)=O)CC2)c1,nt,-1,6,3,nt,nt
COc1cc(/C=C2\SC(=Nc3ccc(O)cc3)NC2=O)cc(OC)c1O,-31,21,10,-49,0,62*
C#CCOCCOCCOCCNc1nc(N2CCN(C(=O)[C@H](Cc3cc4ccccc4[nH]3)n3cc(C(N)CC(C)C)nn3)CC2)nc(N2CCN(C(=O)[C@H](CCC(=O)O)n3cc(C(N)[C@H](C)CC)nn3)CC2)n1 (stereo partly drawn),63*,8,5,5,-1,31
COc1ccc(-c2csc(NC(=O)CSc3nc(C)nc4sc(C(=O)O)c(C)c34)n2)cc1,36,8,15,-5,nt,99*
SMILES,Mcl1 Bid PPI,MCL1-BIM inh,BCLXL inh,GLD-1 TGE inh,Mcl-1 Bim block,Mcl1 Noxa PPI
NC(=O)c1c(N)sc2c1CCCCC2,-99,10,12,5,-5,-4
CC1CN(Cc2ccccc2Cl)CC(C)O1 (stereo not drawn),51*,-4,-2,-2,-3,33
CCOc1ccc(NC(c2ccccn2)c2oc(CO)cc(=O)c2O)cc1 (stereo not drawn),-73,28,23,24,-4,63*
CC(=O)Nc1ccc(NC(=O)c2ccccc2N(Cc2ccccc2)S(C)(=O)=O)cc1,nt,10,2,0,nt,nt
O=C(N=c1ccn(-c2nc3ccccc3nc2NS(=O)(=O)c2ccccc2)cc1)c1cccs1,-274,17,17,15,-2,-238
CN(CC(=O)Nc1ccccc1Cl)C(=O)c1cccc(-n2cccc2)c1,nt,1,-1,-2,nt,nt
COc1ccccc1CNC(=O)c1cnccn1,-53,18,7,10,2,68*
COc1ccc(C2/C(=C(/O)c3ccc(C)cc3)C(=O)C(=O)N2C)c(OC)c1 (stereo not drawn),nt,13,10,5,nt,nt
CCN(CC)S(=O)(=O)c1ccc(C(=O)OC2CCCCC2CN(C)C)cc1 (stereo not drawn),51*,2,-2,8,-3,-4
Cc1cc(C(=O)OCC(=O)N2CCC(C)CC2)c2ccccc2n1,nt,nt,nt,-1,nt,nt
Cc1ccc(OCC(=O)Nc2ccc(N3CCCC3)cc2)cc1C,-7,9,5,-1,1,81*
CCS(=O)(=O)N1CCN(C2CCC(c3ccccc3)CC2)CC1 (stereo not drawn),54*,10,5,2,0,10
CCCC1=C(C(=O)OCC)C(c2ccc(O)cc2)n2ncnc2N1 (stereo not drawn),-46,10,9,2,0,67*
CCc1nc(Nc2ccc(N3CCN(C(C)=O)CC3)cc2)c2oc3ccccc3c2n1,33,12,6,4,0,85*
CC1CCCCC1NC(=O)c1ccc2c(c1)[nH]c(=O)n2C1CCCC1 (stereo not drawn),8,3,5,-6,-4,82*
CNC(=S)Nc1ccc(C)c(NC(=S)NC)c1,-20,12,10,8,-5,58*
CCc1nn2c(=O)cc(COc3ccc(/C=C4\C(=N)N5N=C(C)SC5=NC4=O)cc3)nc2s1,-49,16,8,2,2,77*
O=C(NCCOc1ccccc1)C1Nc2ccc(OC(F)(F)F)cc2C2C=CCC12 (stereo not drawn),nt,7,-3,0,nt,nt
O=C(OCCN1C(=O)c2ccccc2C1=O)c1cc(S(=O)(=O)N2CCOCC2)ccc1Cl,-6,3,2,6,-5,-3
CSc1nc2c(c(=O)[nH]1)C(c1cccs1)C1=C(CCCC1=O)N2 (stereo not drawn),-42,9,0,1,-4,7
Oc1ccc(-c2nnc(Nc3cccc(O)c3)c3ccccc23)cc1,-3,-2,3,7,nt,60*
O=C(Nc1ccc2[nH]c(=S)sc2c1)c1ccccc1,-31,0,-6,-8,-10,43
